Most compounds without a hit are left out; they make up all but 1.3% or so of the library.
HIF activator: HIF pathway transcriptional activation; AID 1910; 300,000 tested, 0.32% active; U2OS HRE-luciferase reporter, luminescence; normalized: DMSO 0%, desferrioxamine 100%; activation, % at 7.5 µM (by protocol);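 active = mean activation of at least 10% of the iron chelator positive control signal, with at least half of replicates also reaching 10%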
NPR1 activator: GC-A (human) enzyme activation | P16066 | HEK293 GC-A cells, cGMP TR-FRET, EC30 ANP; 0% at EC30 ANP, 100% saturating ANP | activation, % at 10 µM | 370,000 tested, 0.14% active; in the data active = activation above about 40%
KLK7 zymogen act: activators of human kallikrein-7 zymogen. activation, % at 7 µM. AID 652039. purified proKLK7, EDANS-DABCYL substrate fluorescence; 100% is mature enzyme control, 0% vehicle. 370,000 tested, 0.9% active;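 active = activation above the mean of all tested compounds plus 3 SD, computed per campaign excluding outliers beyond control limits, cut at about 13% in these data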
NPR2 activator: GC-B (human) receptor activation. activation, % at 10 µM. HEK293-GC-B cells, CNP EC30, cGMP TR-FRET; 0% at EC30 CNP, 100% saturating CNP. P20594. 370,000 tested, 0.11% active;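 active = activation at 10 µM reaching about 35% in either raw or pattern-adjusted values, limit read from the data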
Target sequence (P20594 whole entry, looked up): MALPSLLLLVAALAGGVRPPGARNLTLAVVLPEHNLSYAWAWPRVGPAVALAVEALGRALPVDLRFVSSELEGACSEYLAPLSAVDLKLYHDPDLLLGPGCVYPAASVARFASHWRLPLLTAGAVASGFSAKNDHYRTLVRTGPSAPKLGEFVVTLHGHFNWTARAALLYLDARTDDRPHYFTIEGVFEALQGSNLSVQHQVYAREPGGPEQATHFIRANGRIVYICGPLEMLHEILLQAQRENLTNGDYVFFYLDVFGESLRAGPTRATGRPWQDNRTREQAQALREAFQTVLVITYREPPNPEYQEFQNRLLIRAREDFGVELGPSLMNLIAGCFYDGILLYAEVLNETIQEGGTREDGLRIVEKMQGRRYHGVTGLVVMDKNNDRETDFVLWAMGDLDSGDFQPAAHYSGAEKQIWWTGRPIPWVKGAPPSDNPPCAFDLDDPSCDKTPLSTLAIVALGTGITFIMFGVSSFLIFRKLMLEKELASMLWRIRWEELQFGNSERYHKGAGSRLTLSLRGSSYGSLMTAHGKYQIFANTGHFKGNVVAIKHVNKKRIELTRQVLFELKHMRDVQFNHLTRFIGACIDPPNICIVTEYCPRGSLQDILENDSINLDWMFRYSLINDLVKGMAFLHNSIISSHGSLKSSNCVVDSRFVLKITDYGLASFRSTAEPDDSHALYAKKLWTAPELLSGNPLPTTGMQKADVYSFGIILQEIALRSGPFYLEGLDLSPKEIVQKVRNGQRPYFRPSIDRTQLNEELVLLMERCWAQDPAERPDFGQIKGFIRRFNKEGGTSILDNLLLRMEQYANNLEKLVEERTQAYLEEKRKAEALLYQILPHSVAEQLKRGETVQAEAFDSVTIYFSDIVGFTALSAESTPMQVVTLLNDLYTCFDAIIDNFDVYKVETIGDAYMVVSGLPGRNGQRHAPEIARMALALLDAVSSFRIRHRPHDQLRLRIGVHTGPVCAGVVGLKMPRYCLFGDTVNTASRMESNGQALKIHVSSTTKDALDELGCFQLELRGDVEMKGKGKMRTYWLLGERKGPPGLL
Large screens that a line does not name were inactive.

Nc1[nH]c2cc(C(F)(F)F)ccc2c1C(=O)NCc1ccc(F)cc1	none (no result: HIF activator)
CN(C)CCCNc1c2ccccc2nc2ccccc12	none
CC1=C(C(=O)N2CCOCC2)C(c2ccc(O)cc2)NC(=S)N1 (stereo not given)	NPR2 activator 41
C(=N\Nc1nc2ccccc2[nH]1)/c1ccccn1	none
COc1ccc(/C=C2\SC(=O)N(CCC(=O)N(C)C3CCS(=O)(=O)C3)C2=O)cc1 (stereo not given)	HIF activator 64
CN(C)CC(=O)N[C@H]1C[C@@H]2O[C@@H](CO)CC[C@@H]2O[C@@H]1CCc1ccc(-c2ccc(F)cc2)cc1	none (no result: HIF activator)
CCC(C)Sc1cc(-c2nc3ccc(Cl)cn3c2NC2CCCCC2)ccc1OC (stereo not given)	none (no result: HIF activator)
Cc1cccc(OCc2nnc(SCC(=O)OC3CCCCC3)o2)c1	NPR1 activator 60
CCOC(=O)C1=NOC(C(C)=O)(C(=O)N2CCOCC2)C1 (stereo not given)	none (no result: HIF activator)
COc1ccc(C2CCC3(CCC(=O)N3CCOC(=O)NCc3ccc(Cl)cc3)CC2)cc1 (stereo not given)	none (no result: HIF activator)
Cc1ncc(CO)c(/C=N/Nc2ccc(C(F)(F)F)cn2)c1O	HIF activator 9.6
CCN(CC)CCCNC(=O)C1(N[C@@H](Cc2c[nH]c3ccccc23)C(=O)NCC(OC)OC)CCCCC1	none (no result: HIF activator, KLK7 zymogen act)
COC(=O)COc1ccc2c(-c3ccc(OC)cc3)cc(=O)oc2c1	NPR1 activator 61
O=C(CC1CCCC1)N1CC[C@H]2[C@H](CCCN2Cc2cc(F)cc(F)c2)C1	none (no result: HIF activator)
CS(=O)(=O)c1nc(-c2ccc(F)cc2)cc(C(F)(F)F)n1	NPR1 activator 72
NC(=O)c1cccc(-c2coc3c(C(=O)NCc4ccccc4)cccc23)c1	NPR2 activator 37 (no result: HIF activator)
O=C1c2cccn2CC2Cc3ccccc3N12 (stereo not given)	none (no result: HIF activator, KLK7 zymogen act)
CCN(CC)S(=O)(=O)c1ccc(N2CCOCC2)c(NC(=O)c2cccc3ccccc23)c1	HIF activator 46
CN(c1ccccc1)S(=O)(=O)c1ccc(NC(=O)c2nc(S(C)(=O)=O)ncc2Cl)cc1	NPR1 activator 49, NPR2 activator 38
Nc1nonc1C(=O)N/N=C/c1cc(Br)ccc1O	HIF activator 22
Cc1cc(Nc2ccccc2)cc(=O)n1C	HIF activator 41
COc1cccc(CO[C@H]2C=C[C@@H](c3ccccc3)O[C@@H]2COC(C)=O)c1	none (no result: HIF activator)
Oc1ccc(Br)cc1-c1nc2cnccn2c1NC1CCCC1	KLK7 zymogen act 49
COc1ccc(CN2C/C(=C/c3ccccc3)N3C(=O)C[C@@H](c4ccc5ccccc5c4)N=C23)c(OC)c1	none (no result: HIF activator)
C=CCNc1nc(=S)[nH]c2cc(OC)c(OC)cc12	NPR1 activator 41, NPR2 activator 37
COc1cc([C@@H]2c3cc4c(cc3[C@@H](NC3CCN(Cc5ccccc5)CC3)[C@H]3COC(=O)[C@H]23)OCO4)cc(OC)c1O	HIF activator 15 (no result: NPR1 activator, KLK7 zymogen act, NPR2 activator)
Cc1occc1-c1nnc(SCC(=O)NCc2ccc(Cl)cc2)n1-c1ccccc1	none (no result: HIF activator)
CC(C)CN(CC(C)C)C(=O)c1cn(C(C)c2ccccc2)nn1 (stereo not given)	none (no result: HIF activator)
Cn1nnnc1SCC(=O)Nc1nc(-c2ccc(F)c(F)c2)cs1	NPR1 activator 42
O=C(N/N=C/c1cc(Br)ccc1O)c1ccncc1	HIF activator 34
COc1cc(CNc2ccc3[nH]c(=O)[nH]c3c2)ccc1OCc1ccccc1F	NPR2 activator 43
Oc1ccc(CCNc2c3ccccc3nc3ccccc23)cc1O	HIF activator 18
COc1ccccc1NC(=O)OCCCN1CCC2(CCC(C)CC2)C1=O (stereo not given)	none (no result: HIF activator)
COc1ccc(CNCC#Cc2ccc(C)cc2)c(OC)c1	none (no result: HIF activator)
O=C(c1ccc(F)cc1Cl)N(Cc1ccccn1)CC1CCCO1 (stereo not given)	none (no result: HIF activator)
COCCN(C(=O)c1ccc(-c2ccc(Cl)cc2)o1)c1c(N)n(CC(C)C)c(=O)[nH]c1=O	none (no result: HIF activator)
COc1ccc(Nc2c(-c3ccc(C)cc3)nc3cnccn23)cc1	NPR1 activator 46, NPR2 activator 48
CC(C)[C@H](NC(=O)[C@H](Cc1ccccc1)NC(=O)OC(C)(C)C)C(=O)N1CCC2CCN(S(=O)(=O)c3ccccc3)CC21 (stereo not given in full)	none (no result: HIF activator)
COc1ccc(Nc2c(-c3ccc(OC)cc3)nc3cnccn23)cc1	NPR1 activator 50, NPR2 activator 49
c1ccc2c(c1)ccc1ccccc12	none (no result: HIF activator)
Cc1sc(-c2ccncc2)nc1OC(=O)c1ccc(Cl)cc1	none (no result: NPR1 activator, NPR2 activator)
Cc1cc(N/N=C/c2ccc(O)cc2O)nc(-c2ccccc2O)n1	HIF activator 21 (no result: NPR1 activator, KLK7 zymogen act, NPR2 activator)
COc1ccc(-c2coc3cc(OC(=O)N4CCOCC4)ccc3c2=O)cc1	none
COc1ccccc1NC(c1cccnc1)c1ccc2cccnc2c1O (stereo not given)	HIF activator 12
O=C(CCN1C(=O)S/C(=C\c2ccc(F)cc2)C1=O)Nc1ccc(C(=O)O)c(O)c1	HIF activator 30
Cn1c(Cc2ccccc2)nc(=O)c2ccccc21	none (no result: HIF activator)
Cc1ccc(-n2nc3c(=O)n(CC(=O)NCc4ccccc4)nc(C)c3c2C)cc1	HIF activator 89
CC(C)N(C(=O)[C@H]1C[C@H](CC(=O)NCc2ccco2)C(=O)N2CCc3c([nH]c4cc(-c5ccco5)ccc34)[C@]12C)C(C)C	KLK7 zymogen act 35 (no result: HIF activator)
O=C(Nc1cccc(F)c1)OC1CC2CC1[C@H]1CCCCN1[C@H]2Cc1ccccc1 (stereo not given in full)	none (no result: HIF activator)
C[C@H]1[C@H](NC(=O)c2ccc(C(F)(F)F)cc2)CC[C@@]23CCCN2C(=O)CCC[C@@H]13	none (no result: HIF activator, KLK7 zymogen act)
COc1ccc(CNC(=O)c2cc3c(=O)n4ccccc4nc3n(Cc3cccnc3)c2=N)cc1	none
CCCC1CCC2(CC1)CCC2OC(=O)Nc1ccccc1C (stereo not given)	none (no result: HIF activator, KLK7 zymogen act)
CC[C@]12c3[nH]c4cc(-c5ccco5)ccc4c3CCN1C(=O)[C@@H](CC(=O)NC(C)(C)C)C[C@@H]2C(=O)N1CCN(C(=O)c2ccco2)CC1	KLK7 zymogen act 116 (no result: HIF activator)
CCOc1cc(/C=C2/C(=O)ON=C2C)ccc1OCc1ccc(F)cc1	NPR1 activator 42, NPR2 activator 35 (no result: HIF activator)
Cc1ccc(/C=C(\C#N)c2nn(-c3ccccc3)c(N)c2C#N)cc1	HIF activator 9.8
CCCCN(C)C(=O)C(Cc1ccccc1)NS(=O)(=O)c1ccc2c(c1)c(=O)n(C)c(=O)n2C (stereo not given)	NPR2 activator 47
O=C(c1cnn2c(C(F)(F)F)cc(-c3ccc4c(c3)OCO4)nc12)N1CCCCC1	NPR1 activator 44, NPR2 activator 49
COC(=O)[C@]12C[C@H](CC(=O)N3CCSCC3)C(=O)N(CCC3=CCCCC3)C1=C[C@H](C(C)C)O[C@@H]2C1CC1	none (no result: HIF activator)
CCOc1cc(/C=C2/C(=O)ON=C2C)ccc1OCc1ccccc1F	NPR1 activator 43, NPR2 activator 40
CN(C)CC(c1ccc(O)cc1)C1(O)CCCCC1 (stereo not given)	none (no result: HIF activator)
COc1cccc2[nH]c3c(N4CCCCC4)ncnc3c12	none
c1cc(-c2ccsc2)n2ccnc2c1	none (no result: HIF activator)
O=C(CCN1CCOCC1)c1ccccc1	none (no result: NPR1 activator, NPR2 activator)
Cc1ccc(CN[C@@H]2CC[C@@]34CCCN3C(=O)CCC[C@H]4C2)o1	none (no result: HIF activator, KLK7 zymogen act)
Cc1ccc(N=Nc2ccc(O)c(/C=N\NC(=O)c3ccc(N)cc3)c2)cc1C	HIF activator 11

Compound activity (PubChem BioAssay)
